The values that follow come from PubChem BioAssay (NCI).

The structures appear in SMILES notation. The panel holds about 83,000 compounds, 20% with a hit somewhere; the sample as a whole holds those more often.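 Testing used 96-well plates and a 48-hour single-concentration exposure. Example: -40 means 40% of the starting cells died.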 A number with no mark means an inactive call. The source made the active and inactive calls. How the source made its calls: active means growth percent below 10; inactive means the rest.

Test systems include SR leukemia; RPMI-8226 leukemia; OVCAR-8 ovarian; OVCAR-5 ovarian; OVCAR-4 ovarian; SK-OV-3 ovarian; IGROV1 ovarian; OVCAR-3 ovarian; HS 578T breast; NCI/ADR-RES ovarian.
Holding throughout (test): NCI-60 one-dose screen, 48 h (100 = growth as untreated, 0 = no growth, -100 = all killed)
What all share (details): 10 µM unless noted

Turning to `COc1ccc(C2c3ccccc3NC(=O)N2C2CCN(C)CC2)c(OC)c1` (stereo not given), the growth with SR leukemia was 41.4%; with RPMI-8226 leukemia, 113%; in the assay with OVCAR-8 ovarian, 104%; in the assay with OVCAR-5 ovarian, 88.4%; in the assay with OVCAR-4 ovarian, 105%; in the assay on SK-OV-3 ovarian, 101%. In addition, the growth in the assay with IGROV1 ovarian is 94.3%; in the assay with OVCAR-3 ovarian, 110%; in the assay with HS 578T breast, 92%; with NCI/ADR-RES ovarian, 103%.
Regarding `c1cnc2[nH]cc(-c3csc(-c4cn(CCCN5CCCCC5)c5ccccc45)n3)c2c1`, the growth in the assay with SR leukemia is -31.4% (active); with RPMI-8226 leukemia, -26.8% (active); in the assay on OVCAR-8 ovarian, 69.7%; in the assay on OVCAR-5 ovarian, 92.5%; in the assay with OVCAR-4 ovarian it was 75.7%; in the assay on SK-OV-3 ovarian, 94.2%. Also, the growth was 34.6% in the assay with IGROV1 ovarian, 60.4% with OVCAR-3 ovarian, 73.3% in the assay on HS 578T breast and 68.1% in the assay on NCI/ADR-RES ovarian.
Turning to `N#CC1=C(N)Oc2c(c(N)nn2-c2ccccc2)C1c1ccc(Cl)cc1Cl` (stereo not given), the growth in the assay with SR leukemia is 97.3%; in the assay with RPMI-8226 leukemia it was 94.4%; in the assay on OVCAR-8 ovarian, 96.9%; in the assay with OVCAR-5 ovarian, 98.2%; in the assay on OVCAR-4 ovarian, 95.7%; in the assay with SK-OV-3 ovarian it was 92.5%. Besides, the growth in the assay on IGROV1 ovarian was 101%; with OVCAR-3 ovarian it was 110%; with HS 578T breast it was 101%; in the assay on NCI/ADR-RES ovarian, 100%.
Consider `Oc1ccc(CCC2CCCC(CCc3ccc(OCCF)cc3)N2)cc1` (stereo not given), for which the growth in the assay with SR leukemia was 67.2%; with RPMI-8226 leukemia it was 90.8%; in the assay on OVCAR-8 ovarian it was 93.3%; in the assay with OVCAR-5 ovarian, 89.4%; in the assay on OVCAR-4 ovarian, 82.9%; in the assay with SK-OV-3 ovarian it was 96%. Further, the growth was 96.2% in the assay on IGROV1 ovarian, 107% in the assay with OVCAR-3 ovarian, 97.5% in the assay on HS 578T breast and 87.6% in the assay on NCI/ADR-RES ovarian.
As for `Nc1c2c(nc3ccc(Br)cc13)CC(c1ccccc1)CC2=O` (stereo not given), the growth in the assay on SR leukemia is 27.1%; in the assay with RPMI-8226 leukemia it was 17.8%; with OVCAR-8 ovarian, 44.7%; in the assay with OVCAR-5 ovarian, 49.2%; with OVCAR-4 ovarian, 68.7%; with SK-OV-3 ovarian, 63.6%. Further, the growth in the assay with IGROV1 ovarian is 36.7%; in the assay with OVCAR-3 ovarian, 14.7%; in the assay on HS 578T breast, 30.9%; with NCI/ADR-RES ovarian it was 11%.
Consider `O=S(=O)(NCCNc1cc(-c2cn(-c3ccccc3)nc2-c2cccc(O)c2)ccn1)c1ccc(Cl)cc1`, for which the growth in the assay on SR leukemia was 2.36% (active); in the assay on RPMI-8226 leukemia it was 12.8%; in the assay with OVCAR-8 ovarian, 31%; in the assay on OVCAR-5 ovarian, 63.4%; in the assay with OVCAR-4 ovarian, 38.2%; in the assay with SK-OV-3 ovarian, 53.5%. The growth is 44.4% with IGROV1 ovarian, 43.2% in the assay with OVCAR-3 ovarian, 21.2% with HS 578T breast and 29.1% in the assay with NCI/ADR-RES ovarian.
On to `COC(=O)CNc1nc(N(C)O)nc(N(C)O)n1`, for which the growth with SR leukemia is 34.3%; with RPMI-8226 leukemia, 36.4%; with OVCAR-8 ovarian, 34.3%; with OVCAR-5 ovarian it was 87.7%; with OVCAR-4 ovarian, 29.3%; in the assay on SK-OV-3 ovarian, 50.8%. Further, the growth was 48% in the assay on IGROV1 ovarian, -6.47% (active) with OVCAR-3 ovarian, 77.8% in the assay with HS 578T breast and 21.3% in the assay with NCI/ADR-RES ovarian.
For the compound `COC(=O)[C@]12CC[C@@H](C)[C@H](C)[C@@H]1C1=CC[C@@H]3[C@@]4(C)C[C@@H](OC(C)=O)[C@H](O)[C@@](C)(COC(C)=O)[C@@H]4[C@H](O)C[C@@]3(C)[C@]1(C)CC2`, the growth was -17.7% (active) in the assay with SR leukemia; -23.7% (active) in the assay with RPMI-8226 leukemia; -53.7% (active) in the assay with OVCAR-8 ovarian; -75.8% (active) in the assay on OVCAR-5 ovarian; -70.3% (active) in the assay with OVCAR-4 ovarian; -81.5% (active) with SK-OV-3 ovarian. Moreover, the growth is -61.3% (active) in the assay with IGROV1 ovarian, -79.4% (active) in the assay on OVCAR-3 ovarian, -28.4% (active) in the assay with HS 578T breast and -63.7% (active) in the assay on NCI/ADR-RES ovarian.
For the compound `NC1=NN=C2N(N)C(=O)c3cnn(-c4ccccc4)c3N2c2nc(-c3ccccc3)cc(-c3ccccc3)c21`, the growth with SR leukemia is 103%; in the assay with RPMI-8226 leukemia, 93.5%; in the assay with OVCAR-8 ovarian it was 102%; in the assay on OVCAR-5 ovarian it was 104%; with OVCAR-4 ovarian, 82.8%; with SK-OV-3 ovarian it was 93.2%. Further, the growth was 89% in the assay with IGROV1 ovarian, 116% in the assay on OVCAR-3 ovarian, 101% in the assay on HS 578T breast and 92.1% with NCI/ADR-RES ovarian.
On to `O=S(=O)(NCCCNc1cc(-c2cn(-c3ccccc3)nc2-c2cccc(O)c2)ccn1)c1ccc(F)cc1`, for which the growth was 6.17% (active) in the assay with SR leukemia; 21.4% in the assay on RPMI-8226 leukemia; 23.4% in the assay on OVCAR-8 ovarian; 65.5% in the assay with OVCAR-5 ovarian; 35.7% in the assay with OVCAR-4 ovarian; 49% in the assay on SK-OV-3 ovarian. Also, the growth was 40.6% with IGROV1 ovarian, 45.8% in the assay on OVCAR-3 ovarian, 24.3% with HS 578T breast and 25.9% with NCI/ADR-RES ovarian.
With `COc1cc(/C=C/c2cc(/C=C/c3ccc(O)c(OC)c3)n(-c3ccc(Cl)cc3)c(=O)n2)ccc1O`, the growth is 36.4% in the assay on SR leukemia; 64.5% with RPMI-8226 leukemia; 107% with OVCAR-8 ovarian; 103% with OVCAR-5 ovarian; 78.3% in the assay on OVCAR-4 ovarian; 89.7% with SK-OV-3 ovarian. Also, the growth in the assay on IGROV1 ovarian is 8.57% (active); with OVCAR-3 ovarian, 83.8%; in the assay on HS 578T breast, 87.4%; with NCI/ADR-RES ovarian, 96.5%.
As for `C=C(C)[C@@H]1CC[C@]2(CN)CC[C@]3(C)[C@H](CC[C@@H]4[C@@](C)(CCCN)[C@H](C(=C)C)CC[C@]43C)[C@@H]12`, the growth in the assay on SR leukemia was -3.93% (active); in the assay with RPMI-8226 leukemia it was 58.5%; in the assay with OVCAR-8 ovarian, 94.1%; in the assay on OVCAR-5 ovarian, 103%; in the assay with OVCAR-4 ovarian, 102%; in the assay with SK-OV-3 ovarian, 107%. In addition, the growth in the assay on IGROV1 ovarian is 86.9%; with OVCAR-3 ovarian, 89.4%; with HS 578T breast it was 89.4%; in the assay on NCI/ADR-RES ovarian it was 94.5%.
